# Data reported in PubChem BioAssay AID652010 (The Scripps Research Institute Molecular Screening Center, 2013).
# The campaign covered roughly 370,000 compounds. About 4,100 (1.1%) were called active. The sample as a whole holds a higher share of actives than the screen did. Unmarked numbers belong to inactive results.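 The calls were made as follows: active = inhibition above the mean over all tested compounds plus 3 SD (cut at about 3.6% in these data); inactive = the rest.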
# Experiment: relief of DAX-1 repression of SF-1 activity – cell-based, luminescence, SF-1 (NR5A1), full-length DAX-1, primary screen (AID 652010);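 also: 0% = DAX-1 cells with DMSO and 100% = cells lacking DAX-1 with DMSO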
# Details: HEK293T StAR-luciferase reporter, SF-1/DAX-1 repression relief; at 6.8 µM; stronger effect = higher value
row,Compound,inhibition
1,Cc1cc(NC(=O)Nc2ccccc2[N+](=O)[O-])no1,-0.12%
2,CN(CC(=O)Nc1cccc(F)c1)C(=O)C1CC(=O)N(CCc2ccccc2)C1 (stereo not drawn),4.19% (active)
3,CC(=O)NC1(c2ccc(F)cc2)CCN(C(=O)c2c(F)cccc2F)CC1,-0.58%
4,N#Cc1ccccc1OC[C@@H](O)CN1CCC(C(O)(c2ccccc2)c2ccccc2)CC1,-0.84%
5,CCCCCCc1cc2cc(-c3nnc(-c4cccc(OC)c4)o3)c(=O)oc2cc1O,1.42%
6,Cc1c(NC(=O)C(=O)N/N=C/c2cccs2)c(=O)n(-c2ccccc2)n1C,0.14%
7,COc1ccc(C(CNC(=O)c2cc(S(=O)(=O)Nc3cccc(C)c3)ccc2C)N2CCCC2)cc1 (stereo not drawn),4.48% (active)
8,COc1ccccc1Cc1c(-c2ccc(Cl)cc2)nc2ccc(Cl)cn12,2.6%
9,CC(C)CNC(=O)OCc1cn(Cc2ccc(F)cc2)nn1,-0.13%
10,O=C(N/N=C/C=C/c1ccco1)c1cccs1,0.78%
11,Cc1ccc(CS(=O)Cc2ccc(C(=O)N3CCOCC3)o2)cc1 (stereo not drawn),-0.29%
12,O=C(C1CCN(S(=O)(=O)c2ccccc2)CC1)N1CCN(C2CCCCC2)CC1,0.23%
13,Cc1nc(N)sc1N=Nc1c(C)n(C)n(-c2ccccc2)c1=O,0.04%
14,COc1ccc(S(=O)(=O)n2nc(C)c(S(=O)(=O)N3CCOCC3)c2C)cc1,-0.25%
15,CN(C)CC(=O)N[C@@H]1C[C@@H]2O[C@H](CO)CC[C@@H]2O[C@@H]1CCc1ccc(C#Cc2ccccc2)cc1,-1.24%
16,COc1cc(SC)ccc1C(=O)Nc1cc(C)ccn1,4.19% (active)
17,O=C(Nc1ccc(NC(=O)c2cccs2)cn1)c1ccco1,5.96% (active)
18,COc1ccc(C(=O)Nc2ccc(-n3nncc3C(C)(C)C)cc2)cc1,-0.32%
19,O=C(NCc1ccccc1)[C@H]1CCCN1C(=O)[C@@H]1CCCN1C(=O)c1ccc(Cl)cc1Cl,0.24%
20,COc1ccc(Nc2ccc3ccccc3c2)cc1,3.94% (active)
21,Cc1[nH]nc(-c2ccc(OCc3cnn(-c4ccccc4)c3)cc2O)c1Oc1ccc(Cl)cc1,-0.45%
22,CCC(C)c1ccc(O)c(/C=N/O)c1 (stereo not drawn),0.8%

row,Compound,inhibition
1,CCCCNC(=O)C[C@H]1C[C@@]2(C(=O)OC)C(=C[C@H](COCc3ccccc3)O[C@@H]2C)N(Cc2ccc(Cl)cc2Cl)C1=O,-0.49%
2,O=C(COc1ccc(-c2ccccc2)cc1)NN=C1CCCC1,-1.32%
3,CCOC(=O)[C@]12CCCCC/C=C\1N(Cc1ccc(OC)cc1)C(=O)[C@H]2CC(=O)NCc1ccc(C)o1,0.47%
4,COC(=O)C1=C(C)N(Cc2ccccc2C(F)(F)F)C(=NCC2CC2)NC1c1cccc(Cl)c1 (stereo not drawn),0.1%
5,CCOC(=O)[C@]12CCCC3=C1N(CCC3)C(=O)[C@@H](CC(=O)NCC13CC4CC(CC(C4)C1)C3)C2,-1.84%
6,COC(=O)[C@]12C[C@H](CC(=O)NCc3ccccc3)C(=O)N(CCC3=CCCCC3)C1=C[C@H](C(C)C)O[C@@H]2C1CC1,-1.17%
7,COc1cc(CO)ccc1OCC(=O)Nc1cccc2ccccc12,-3.43%
8,NS(=O)(=O)c1ccc(CCNC(=O)c2ccc(Cl)cc2[N+](=O)[O-])cc1,-0.5%
9,COc1ccc(N/N=C2/CCCCC2=O)cc1,4.31% (active)
10,CC(C)N(Cc1nnc(-c2ccc(Cl)cc2)o1)C(=O)C1=COCCO1,-1.6%
11,CSc1ccccc1NC(=O)c1cc(C2CC2)on1,3.85% (active)
12,C=CCn1c(SCC(N)=O)nnc1-c1ccccc1OC,-0.12%
13,Cc1cccc(C(=O)N2CCN(S(=O)(=O)N3CCCCC3)CC2)c1,1.49%
14,C=CCn1c(C)cc(C(=O)CN2C(=O)c3ccccc3C2=O)c1C,3.9% (active)
15,COC(=O)C1CN(CCc2ccccc2)CCS(=O)(=O)N1Cc1ccc(F)cc1 (stereo not drawn),-0.43%
16,COCCNC(=S)c1ccc(OC)cc1,0.05%
17,COc1ccccc1Oc1ccc(N/C=C2/CCCC2=O)cc1,0.78%
18,Cc1c[nH]c2cccc(-c3ccc(Cl)cc3)c12,-0.32%
19,O=C(N[C@H](Cc1ccccc1)C(=O)N1CCCN(Cc2cccs2)CC1)[C@H]1O[C@@H](n2ccc(=O)[nH]c2=O)[C@H](O)[C@@H]1O,1.64%
20,CC1CCCN(c2cccc3c2S(=O)(=O)N(Cc2ccc(F)cc2)[C@@H](C)[C@H](c2ccccc2)O3)C1 (stereo partly drawn),1.64%
21,O=C(NCCc1ccccc1)Oc1ccc(Cl)cc1,0.42%
22,COC(=O)[C@]12C[C@H](CC(=O)N3CCN(C(=O)C4CC4)CC3)C(=O)N(CCC3=CCCCC3)C1=C[C@H](C(C)C)O[C@@H]2C1CC1,-0.81%

row,Compound,inhibition
1,COc1ccc(Nc2nc(N)nc(CSC(=S)N3CCC(C)CC3)n2)cc1,0.59%
2,O=C(CNS(=O)(=O)c1ccccc1F)N1CCN(c2ccccn2)CC1,-0.44%
3,CSc1ccc(CNC(=O)C2(C)CCCN2C)cc1 (stereo not drawn),-0.07%
4,Cc1ccc(S(=O)(=O)NCCC(=O)NCc2ccc(Cl)cc2)cc1C,0.12%
5,C(=N\Nc1ccc2ccccc2n1)/c1ccc2c(c1)OCO2,8.27% (active)
6,CC(C)CNc1cccc2c1S(=O)(=O)N(Cc1cn(Cc3ccccc3C(F)(F)F)nn1)Cc1ccccc1O2,0.13%
7,CC1(C(=O)Nc2cccc3c2CCCC3)CCN1C(=O)C1(c2ccccc2)CC1 (stereo not drawn),-0.73%
8,Cc1ccc(S(=O)(=O)N(NC2=NS(=O)(=O)c3ccccc32)C(=O)c2ccccc2)cc1,0.29%
9,Cc1ccc(NC(=O)c2cc(C)nn2-c2ccccc2)c(C)c1,-0.54%
10,S=C(c1ccc(-c2ccccc2)o1)N1CCCCC1,5.8% (active)
11,O=C(c1cc(COc2ccc(F)cc2F)on1)N1CCOCC1,1.39%
12,COc1cc(/C(=C/c2ccccc2)c2ccccc2)c2c(c1)oc1ccccc12,-0.21%
13,c1ccc2[nH]c(-c3nc4ccccc4[nH]3)nc2c1,5.77% (active)
14,Cc1cc(NC(=O)CSC2=NS(=O)(=O)c3cc(Cl)ccc3N2)no1,-0.79%
15,O=C(Nc1ccccc1)Nc1nc2ccccc2s1,9.89% (active)
16,CC1CCN(CCCNC(=O)CN2C(=O)CSc3ccc(S(=O)(=O)N4CCCCC4)cc32)CC1,4.58% (active)
17,CC1CC(C)CN(CCC(=O)Nc2ccc3c(c2)CCC3)C1 (stereo not drawn),-0.49%
18,O=C(Cn1[nH]c(=O)c2ccccc2c1=O)Nc1cccc(-c2nnc3n2CCCCC3)c1,-0.2%
19,O=C(NC1CCCCCC1)C1CCN(C(=O)c2ccc(Cl)cc2)CC1,-1.38%
20,O=C(CC1C(=O)NCCN1Cc1ccc(-c2ccccc2)cc1)NCC1CCOCC1 (stereo not drawn),-0.29%
21,COc1ccc(C2=Nc3cc(C)ccc3OC2)cc1,4.81% (active)
22,CCC1CCc2c(sc(NC(C)=O)c2C#N)C1 (stereo not drawn),-0.35%

row,Compound,inhibition
1,CC(Oc1ccccc1[N+](=O)[O-])C(=O)N/N=C/c1ccoc1 (stereo not drawn),6.45% (active)
2,CN(CC(=O)Nc1ccc(C(N)=O)cc1)S(=O)(=O)c1ccc2c(c1)OCCO2,-0.16%
3,Cc1c(C(C)c2ccccc2O)[nH]c2ccccc12 (stereo not drawn),-1.62%
4,COc1ccccc1CN(C)C(=O)c1cc2ccccc2o1,-0.34%
5,CC(=O)NC(c1cccc(F)c1)c1nc(-c2cccc(F)c2)cs1 (stereo not drawn),-0.34%
6,COC[C@@H]1CCCN1c1ccc2c(c1)O[C@H](C)CCN(C1CC1)S2(=O)=O,-1.04%
7,CC(C)(C)C(c1nc2ccccc2[nH]1)n1c(Cc2csc3ccccc23)nc2ccccc21 (stereo not drawn),0.83%
8,COc1ccc(C(=O)OCC(=O)Nc2cc(C)on2)cc1F,-1.4%
9,O=S(=O)(c1ccccc1)N1CCC(c2nc3ccccc3o2)CC1,-0.48%
10,COc1cccc(-c2cnc(OC(C)(C)C)nc2OC(C)(C)C)c1,-0.07%
11,COc1ccc(Cn2ccc3ccc(-c4ccc5ccn(Cc6ccccc6C)c5c4)cc32)cc1,-0.33%
12,Cc1ccc(C(=O)Nc2nc(N)n(-c3ccccc3)n2)cc1,0.57%
13,CN1C(=O)C2CC(O)C(SC3CC4C(=O)N(C)C(=O)C4CC3O)CC2C1=O (stereo not drawn),0.64%
14,Cc1cccc(C(=O)Nc2c(-c3ccc(F)cc3)nc3ncccn23)c1,-1.21%
15,CC(=O)OC12CCCN(C1)/C(=C/c1ccncc1)C2 (stereo not drawn),0.29%
16,COc1ccccc1-c1cc(C(=O)N2CCCCC2)no1,9.11% (active)
17,CCC(=O)Nc1ccc(C(=O)Nc2cc(C)on2)cc1,-0.34%
18,O=C(Nc1ccc(N2CCN(C(=O)c3ccccc3)CC2)c(Cl)c1)c1cccnc1,-1.45%
19,CC(=O)C1(C(=O)Nc2nccs2)CC(c2ccccc2C(F)(F)F)=NO1 (stereo not drawn),-0.45%
20,COC(=O)C1CN(Cc2cn(Cc3ccc(F)cc3)nn2)CCS(=O)(=O)N1Cc1ccc(Cl)cc1 (stereo not drawn),-0.95%
21,Cc1cc(C#N)c(SCC(N)=O)nc1-c1ccc(F)cc1,0.32%
22,Cc1ccc(-n2cc3ccc([N+](=O)[O-])cc3n2)cc1,4.78% (active)
